Laboratory results taken from a collection of fitness landscapes (doi:10.1016/j.celrep.2020.107928).
In all, about 81,000 sequences were measured (“one-hybrid fitness for binding NBS DNA”: median about -0.1, highest 2% from about 0.36 on). This excerpt belongs to a sample that is enriched for the highest values.

B1: Caulobacter ParB omega fusion; a variant is named by its letters at X, in order, B8GW30 (parent)
chain: MESVVVGEPGMSEGRRGLGRGLSALLGEVDAAPAQAPGEQLGGSREAPIEILQRNPDQPRRTFREEDLEDLSNSIREKGVLQPILVRPSPDTAGEYQIVAGERAWRAAQRAGLKTVPIMVRELDDLAVLEIGIIENVQRADLNVLEEALSYKVLMEKFERTQENIAQTIGKSXSHVANXMRLLXLPDEVQSYLVSGELTAXHARAIAAAADPVALAKQIIEGGLSVRETEALARKAPNLSAGKSKGGRPPRVKDTDTQALESDLSSVLGLDVSIDHRGSTGTLTITYATLEQLDDLCNRLTRGI

Variants of: B1
Experiment: one-hybrid fitness for binding NBS DNA (the Noc-binding site; scaled: cognate 1, non-cognate 0); higher = stronger binding
Settings: with NBS DNA site
Method in brief: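 Bacterial one-hybrid selection in E. coli USO rpoZ- hisB- pyrF- with a HIS3 reporter carrying the site 19 bp from the promoter, screening Caulobacter ParB libraries with four specificity codons randomised (NNS). Cells grew 48 hours at 37°C on M9-minus-histidine plus 0.1 mM IPTG and 5 mM 3-AT. Plasmids before and after selection were Illumina-sequenced, three replicate libraries pooled, and variants under 10 reads dropped. Fitness is the log change in variant-to-wild-type read ratio, rescaled to cognate 1, non-cognate 0.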

Variant | one-hybrid fitness for binding NBS DNA
GSSG | ≤ 0.2
PGTF | ≤ 0.2
LPSK | ≤ 0.2
PGGS | ≤ 0.2
RQIG | ≤ 0.2
MIKI | ≤ 0.2
NGIR | ≤ 0.2
FGEY | ≤ 0.2
RHNR | 0.539
RHDR | 0.216
RHNN | ≤ 0.2
NDST | ≤ 0.2
SAPN | ≤ 0.2
YTYC | ≤ 0.2
QRSG | 0.339
QRSR | 0.997
NRRR | 0.251
QRQR | 0.987
DRRR | 0.215
QRYR | 0.924
QRRR | 1.1
QRSF | 0.262
NRYR | ≤ 0.2
NRQR | ≤ 0.2
DRYR | ≤ 0.2

Variant | one-hybrid fitness for binding NBS DNA
QRQL | 0.255
RCHV | ≤ 0.2
LHEL | ≤ 0.2
TCPE | ≤ 0.2
KYMS | ≤ 0.2
DRGR | ≤ 0.2
QRDR | 0.679
QRCR | 0.981
QDCR | ≤ 0.2
QRGR | 1.04
DRCR | ≤ 0.2
QRLF | 0.238
QRLR | 0.945
QRLQ | 0.327
NRGR | ≤ 0.2
DAMG | ≤ 0.2
RDCF | ≤ 0.2
SWLF | ≤ 0.2
THYV | ≤ 0.2
EPRD | ≤ 0.2
AGTM | ≤ 0.2
AMGA | ≤ 0.2
QRNR | 1.03
NRNR | ≤ 0.2
DRHR | ≤ 0.2

Variant | one-hybrid fitness for binding NBS DNA
DRNR | ≤ 0.2
NRHR | ≤ 0.2
QRHR | 1.06
TTSN | ≤ 0.2
DLQW | ≤ 0.2
DYWR | ≤ 0.2
QHFN | ≤ 0.2
QHFR | 0.408
QHAN | ≤ 0.2
QHAR | 0.523
QHFS | ≤ 0.2
QHAH | ≤ 0.2
GISW | ≤ 0.2
ACMF | ≤ 0.2
RFMI | ≤ 0.2
EHLG | ≤ 0.2
SCYH | ≤ 0.2
MRMG | ≤ 0.2
RYVT | 0.229
RYLT | 0.366
RYNP | ≤ 0.2
RYLD | ≤ 0.2
RYRT | 0.664
RYYT | 0.349
RYNT | 0.514

Variant | one-hybrid fitness for binding NBS DNA
RYLH | ≤ 0.2
RYPT | ≤ 0.2
RYKT | 0.604
RYWT | 0.281
RYDT | 0.204
LHLS | ≤ 0.2
ILDG | ≤ 0.2
GDTF | ≤ 0.2
TMRI | ≤ 0.2
MQPC | ≤ 0.2
MRDI | ≤ 0.2
WQSY | ≤ 0.2
RYAH | ≤ 0.2
RYCC | ≤ 0.2
RYAT | 0.461
RYCT | 0.372
RYFT | ≤ 0.2
RYCG | ≤ 0.2
TALL | ≤ 0.2
HITC | ≤ 0.2
LYGC | ≤ 0.2
QTWD | ≤ 0.2
QHWT | 0.375
QTYT | 0.572
QTRT | 0.891

Variant | one-hybrid fitness for binding NBS DNA
QTWH | ≤ 0.2
NTRT | ≤ 0.2
QHWN | ≤ 0.2
QTWT | 0.543
DTRT | ≤ 0.2
QHWD | ≤ 0.2
DQMC | ≤ 0.2
HTHS | ≤ 0.2
SPAK | ≤ 0.2
IRFR | ≤ 0.2
WCIR | ≤ 0.2
QTNT | 0.71
QSWT | 0.348
QCWT | 0.461
QTDT | 0.448
QPWT | ≤ 0.2
QTSF | ≤ 0.2
QTNP | ≤ 0.2
QTST | 0.61
QTND | 0.227
QTSC | 0.214
IHPM | ≤ 0.2
MVSY | ≤ 0.2
TTTW | ≤ 0.2
HGWD | ≤ 0.2

Variant | one-hybrid fitness for binding NBS DNA
LSVE | ≤ 0.2
EWQK | ≤ 0.2
GLRI | ≤ 0.2
TRMF | ≤ 0.2
IGRY | ≤ 0.2
TRSQ | ≤ 0.2
TCVR | ≤ 0.2
TPKR | 0.351
TPKQ | ≤ 0.2
TPVR | 0.513
TPVQ | 0.763
TSVQ | ≤ 0.2
TTSQ | ≤ 0.2
TPVT | 0.375
TCVT | ≤ 0.2
TPKT | ≤ 0.2
TSSQ | 0.493
VMCN | ≤ 0.2
SSHR | 0.261
WIIS | ≤ 0.2
QDAC | ≤ 0.2
YRCS | ≤ 0.2
QPDL | ≤ 0.2
QYVG | ≤ 0.2
RKCC | ≤ 0.2

Variant | one-hybrid fitness for binding NBS DNA
HGRR | ≤ 0.2
EGQR | ≤ 0.2
QAVA | ≤ 0.2
QCKA | 0.608
QIKA | 0.351
QPKA | ≤ 0.2
QMKA | 0.596
QMIA | ≤ 0.2
QHIA | ≤ 0.2
QAKA | 0.521
QALA | ≤ 0.2
QMVA | ≤ 0.2
QHVA | ≤ 0.2
QHKA | 0.597
NDTL | ≤ 0.2
YAKI | ≤ 0.2
LRRN | ≤ 0.2
TCKG | ≤ 0.2
WGAS | ≤ 0.2
PPRC | ≤ 0.2
QKPA | ≤ 0.2
QSVA | ≤ 0.2
QLKA | 0.466
QLVA | ≤ 0.2
QKKA | 0.577

Variant | one-hybrid fitness for binding NBS DNA
QWKA | ≤ 0.2
QKVA | ≤ 0.2
QSKA | 0.558
QLLA | ≤ 0.2
AVKE | ≤ 0.2
NQRA | ≤ 0.2
FGAF | ≤ 0.2
QMVR | 0.424
QMVD | ≤ 0.2
QMKL | 0.262
QMVP | ≤ 0.2
QMKR | 1.03
QMKG | 0.336
TAHS | ≤ 0.2
IMVC | ≤ 0.2
HTKM | ≤ 0.2
KTGG | ≤ 0.2
ETHC | ≤ 0.2
RRQR | 0.765
RRDR | 0.666
RRQK | 0.261
RRGR | 0.744
RRLQ | 0.209
RRGF | ≤ 0.2
RRQF | 0.221

Variant | one-hybrid fitness for binding NBS DNA
RRGQ | 0.239
RPDR | ≤ 0.2
RRLR | 0.702
RRLG | 0.245
SFAS | ≤ 0.2
HDCG | ≤ 0.2
DQVR | ≤ 0.2
KNLL | ≤ 0.2
DPPY | ≤ 0.2
PPNW | ≤ 0.2
ARKC | ≤ 0.2
HVNI | ≤ 0.2
HCSE | ≤ 0.2
RRER | 0.629
RPER | ≤ 0.2
RRNG | 0.343
RRNE | ≤ 0.2
RGRR | 0.336
RRNR | 0.813
RRSR | 0.756
RRSM | 0.311
RRRR | 0.904
RCER | 0.245
RRSF | ≤ 0.2
RERR | ≤ 0.2

Variant | one-hybrid fitness for binding NBS DNA
PAQI | ≤ 0.2
TDSA | ≤ 0.2
YSRC | ≤ 0.2
RRHF | 0.207
RRWG | 0.216
RRYR | 0.728
RRHR | 0.771
RRHQ | 0.293
RRCR | 0.75
RRWR | 0.732
RRCF | ≤ 0.2
RRWK | 0.249
RRCC | 0.325
ETHW | ≤ 0.2
GAPL | ≤ 0.2
TTDQ | ≤ 0.2
QPFL | ≤ 0.2
QGKK | ≤ 0.2
MPVQ | ≤ 0.2
KLMT | ≤ 0.2
PRPV | ≤ 0.2
TLPW | ≤ 0.2
PPHD | ≤ 0.2
RYTW | ≤ 0.2
DCRL | 0.405

Variant | one-hybrid fitness for binding NBS DNA
QTRL | 0.406
QCKL | 0.307
QTYL | ≤ 0.2
DIRL | ≤ 0.2
QPRL | ≤ 0.2
QTKL | 0.395
QTDL | ≤ 0.2
QCRL | 0.401
DPRL | ≤ 0.2
QMRL | 0.287
QTVL | ≤ 0.2
DKKC | ≤ 0.2
LTSP | ≤ 0.2
DSLM | ≤ 0.2
GRHR | ≤ 0.2
VANW | ≤ 0.2
RFPW | ≤ 0.2
RCCM | ≤ 0.2
PGLH | ≤ 0.2
CHHR | ≤ 0.2
QRKL | 0.367
QRYL | ≤ 0.2
QRVL | ≤ 0.2
FRYF | ≤ 0.2
INML | ≤ 0.2

Variant | one-hybrid fitness for binding NBS DNA
RHIS | ≤ 0.2
RHNH | ≤ 0.2
RHYS | 0.376
RHWS | ≤ 0.2
RHRN | ≤ 0.2
RHNS | 0.505
RHRD | ≤ 0.2
RHHS | 0.443
RHHD | ≤ 0.2
RHHN | ≤ 0.2
RHDS | ≤ 0.2
RHRS | 0.585
MVLT | ≤ 0.2
QIMY | ≤ 0.2
AMWR | ≤ 0.2
RYEA | ≤ 0.2
SMFC | ≤ 0.2
RFVV | ≤ 0.2
KGDK | ≤ 0.2
QSAY | ≤ 0.2
QCAY | 0.21
QSFY | ≤ 0.2
QRFY | 0.392
QCFY | 0.213
QRAY | 0.516

Variant | one-hybrid fitness for binding NBS DNA
PAFP | ≤ 0.2
VCPS | ≤ 0.2
MCMN | ≤ 0.2
DHRV | ≤ 0.2
QRTM | 0.414
QRTQ | 0.437
QRTS | 0.685
QCTQ | ≤ 0.2
QCTV | ≤ 0.2
QSTM | ≤ 0.2
QCTM | ≤ 0.2
QRTV | 0.412
QRTF | 0.294
QPTV | ≤ 0.2
QRTG | 0.356
QSTQ | ≤ 0.2
